Test [1] can be described thus: Viability qHTS for spleen associated tyrosine kinase inhibitor (SYKi) naive MV4-11 cells (AID 1963823). Note: nearly all actives have a fitted effect of over 40% in size. Note: potency is the fitted concentration of half-maximal effect. Particulars: MV4-11 AML viability, CellTiter-Glo luminescence, 72 h; series mostly up to 45 µM. In short, it runs like this: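 SYKi-naive MV4-11 AML cells, 500 per well, were exposed to library compounds for 72 hr at 37 C, 5% CO2. Viability was then read by CellTiter-Glo luminescence after 10 min at room temperature.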
In general terms: qHTS replaces the single test concentration by a dilution series.

Test [2] can be described thus: Viability qHTS for spleen associated tyrosine kinase inhibitor (SYKi) drug resistant MV4-11 cells (AID 1963824). Note: nearly all actives have a fitted effect of over 35% in size. Note: potency is the fitted concentration of half-maximal effect. The following applies: SYKi-resistant MV4-11 viability, CellTiter-Glo, 72 h; series mostly up to 45 µM. In short, it runs like this: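 SYK inhibitor-resistant MV4-11 AML cells, 500 per well, added to predispensed compounds and incubated 72 hr at 37 C, 5% CO2. Viability measured by CellTiter-Glo luminescence after 10 min at room temperature.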

Test [3] is described as follows: Quantitative highthroughput screen to assess conditional lethalithy of NOMO1 cells grown in RPMI1640 with untreated serum (RPMI+s) (AID 1963876).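 For Viability: 100% = DMSO wells and 0% = empty wells without cells.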 Note: nearly all actives have a fitted effect of over 35% in size. Note: potency is the fitted concentration of half-maximal effect. Particulars: NOMO1 AML cells in RPMI+serum, CellTiter-Glo viability, 48 h; series mostly up to 45.8 µM. The procedure, abridged: (§1)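 Each medium arm—HPLM with 10% dialyzed FBS, or RPMI1640 with 5 mM glucose and 10% untreated or dialyzed FBS—was screened against an 11-point, 3-fold compound titration for 48 h at 37 °C, with CellTiter-Glo luminescence as endpoint.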

The nature of test [4]: Quantitative highthroughput screen to assess conditional lethalithy of NOMO1 cells grown in RPMI1640 with dialyzed fetal bovine serum (RPMI+ds) (AID 1963877).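 For Viability: 100% = DMSO control wells and 0% = empty wells.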 Note: nearly all actives have a fitted effect of over 30% in size. Note: potency is the fitted concentration of half-maximal effect. The following applies: NOMO1 in RPMI+dialyzed FBS viability, ATP luminescence, 48 h; series mostly up to 45.8 µM. The procedure, abridged: as §1
The nature of test [5]: Quantitative highthroughput screen to assess conditional lethalithy of P12 Ichikawa cells grown in Human Plasma-Like Medium with dialyzed fetal bovine serum (HPLM+ds) (AID 1963879). Note: nearly all actives have a fitted effect of over 35% in size. Note: potency is the fitted concentration of half-maximal effect. Particulars: ATP luminescence, 48 h; Potency: viability; series mostly up to 45.8 µM. The procedure, abridged:
as §1

Test [6] in a line: Quantitative highthroughput screen to assess conditional lethalithy of P12 Ichikawa cells grown in RPMI1640 with dialyzed fetal bovine serum (RPMI+ds) (AID 1963880).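 For Viability: 100% = DMSO wells and 0% = empty wells on each plate.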 Note: nearly all actives have a fitted effect of over 35% in size. Note: potency is the fitted concentration of half-maximal effect. The following applies: ATP luminescence, 48 h; Potency: P12-Ichikawa viability; series mostly up to 45.8 µM. The procedure, abridged:
as §1

A short description of test [7]: Quantitative highthroughput screen to assess conditional lethalithy of P12 Ichikawa cells grown in RPMI1640 with untreated serum (RPMI+s) (AID 1963881).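 For Viability: 100% = DMSO wells and 0% = empty wells without cells.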 Note: nearly all actives have a fitted effect of over 35% in size. Note: potency is the fitted concentration of half-maximal effect. The following applies: ATP luminescence, 48 h; Potency: viability; series mostly up to 45.8 µM. The procedure, abridged: as §1
Test [8] is described as follows: Quantitative highthroughput screen to assess conditional lethalithy of SEM cells grown in Human Plasma-Like Medium with dialyzed fetal bovine serum (HPLM+ds) (AID 1963882). Note: nearly all actives have a fitted effect of over 35% in size. Note: potency is the fitted concentration of half-maximal effect. The following applies: SEM B-ALL cells in HPLM+ds, CellTiter-Glo viability, 48 h; series mostly up to 45.8 µM. In short, it runs like this: as §1
Test [9] in a line: Quantitative highthroughput screen to assess conditional lethalithy of SEM cells grown in RPMI1640 with unreated serum (RPMI+s) (AID 1963883).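 For Viability: 100% = DMSO wells and 0% = empty wells without cells.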 Note: nearly all actives have a fitted effect of over 35% in size. Note: potency is the fitted concentration of half-maximal effect. The following applies: SEM B-ALL cells, CellTiter-Glo viability, 48 h; series mostly up to 45.8 µM. The procedure, abridged: as §1
For orientation: ATP-based viability assays read luminescence as a measure of living cells.

Test [10] can be described thus: Quantitative highthroughput screen to assess conditional lethalithy of SEM cells grown in RPMI1640 with dialyzed fetal bovine serum (RPMI+ds) (AID 1963884).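 For Viability: 100% = DMSO control wells and 0% = empty wells without cells.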 Note: nearly all actives have a fitted effect of over 35% in size. Note: potency is the fitted concentration of half-maximal effect. Particulars: SEM B-ALL cells, RPMI+dialyzed FBS, CellTiter-Glo viability, 48 h; series mostly up to 45.8 µM. In short, it runs like this:
as §1

Test [11] in a line: Cellular viability qHTS for adrenocortical cancer (ACC) cell line SW-13 (AID 1963989).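 For activity (max response): cells grown in serum-free medium with ITS supplement; % is set by controls: 0 for no effect and ±100 for the full control effect.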 Note: nearly all actives have a fitted effect of over 65% in size. Note: potency is the fitted concentration of half-maximal effect. Particulars: SW-13 ACC cells viability, CellTiter-Glo, 48 h; activity (max response): hits give low values. The procedure, abridged:
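SW-13 cells in ITS-supplemented serum-free DMEM were plated overnight, then exposed for 48 h at 37C to compound titrations (up to 46 uM final). Viability was read by CellTiter-Glo luminescence; four-parameter logistic fits gave IC50 and efficacy.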

A short description of test [12]: Cellular viability qHTS for adrenocortical cancer (ACC) cell line NCI-H295R (AID 1963990). Note: nearly all actives have a fitted effect of over 60% in size. Note: potency is the fitted concentration of half-maximal effect. The following applies: CellTiter-Glo ATP luminescence, 48 h; series mostly up to 46.1 µM. In short, it runs like this:
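Luminescent ATP read-out (CellTiter-Glo, 20 min RT) after 48 h drug exposure of NCI-H295R cells; a titration up to 46 uM final. Data normalized to doxorubicin (100% inhibition) and DMSO (0%); 4-parameter fit gives IC50, max response.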

Test [13] in a line: Quantitative highthroughput screen to assess conditional lethalithy of NOMO1 cells grown in Human Plasma-Like Medium with dialyzed fetal bovine serum (HPLM+ds) (AID 1963878). The following applies: NOMO1 AML cells in HPLM+ds, CellTiter-Glo viability, 48 h; series mostly up to 45.8 µM. The procedure, abridged: as §1

“And” between values parts separate entries of the source, which are not always exact repeats. Identical values can stand only once. Records with an inconclusive call do not appear. A number with no mark means an inactive call. The source made the active and inactive calls. Calls come from the whole dose curve; as a rule, active = well fitted curve in the direction sought with a large enough effect; inconclusive = small, poorly fitted or top-dose-only effect, or another doubt; inactive = no such curve, though single readings can be large; an effect the other way counts as inactive or inconclusive.

Turning to `CC(=O)CC(c1ccccc1)c1c(O)c2ccccc2oc1=O` (centres undefined), the Potency result in test [1], in [2], in test [3], in test [4], in test [5] and in [6] was “inactive” each time. The Potency entry in test [7], in [8], in test [9], in [10] and in test [12] was “inactive” throughout. Further, the activity (max response) in test [11] was -5.83% and 0.968%.

In the case of `CN1C(C(=O)Nc2ccccn2)=C(O)c2sc(Cl)cc2S1(=O)=O`, the Potency entry in test [1], in [3], in [4], in test [5], in test [6] and in [7] was “inactive” each time. The Potency result in [8], in [9], in test [10] and in [12] was “inactive” throughout. The Potency in [2] was 16.6 µM (active). Further, the activity (max response) in [11] is -21.7%.

As to `CC(O)(C#Cc1ccc2c(c1)N(c1nc(N)ncc1Cl)CC2)c1nccs1` (centres undefined), the Potency was 13 µM (active) in test [1] and 10.3 µM (active) in [2]. Further, the Potency result in test [3], in test [4], in test [13] and in test [10] was “inactive” each time.

For the compound `CCCCCN(CCC12CC3CC(CC(C3)C1)C2)C(=O)NCCCc1ccncc1`, the Potency in [1] is 8.33 µM (active); in test [2], 7.42 µM (active). For the same compound, the Potency entry in test [3], in test [4], in [5], in test [6], in test [7] and in [8] was “inactive” throughout. The Potency entry in test [9], in [10] and in test [12] was “inactive” each time. In test [11], the activity (max response) was -15.8%.

Consider `CN1CCN(c2ccc(C(=O)Nc3n[nH]c4ccc(Cc5cc(F)cc(F)c5)cc34)c(NC3CCOCC3)c2)CC1`, for which the Potency in [1] is 209 nM (active) and 164 nM (active); in test [2], 326 nM (active) and 372 nM (active) and 411 nM (active); in test [3] it was 26.3 µM (active); in test [4] it was 20.9 µM (active); in test [5], 23.4 µM (active); in [6], 18.6 µM (active). Also, the Potency in [7] is 23.4 µM (active); in test [8], 4.17 µM (active); in [9], 5.24 µM (active); in test [10], 3.71 µM (active); in test [11], 3.16 µM (active); in [12], 7.08 µM (active).

(Values after PubChem BioAssay (NCATS).)
